# Source: PubChem BioAssay (NCI)
# About 83,000 compounds went through this panel and 20% of them were active in at least one assay; those are over-represented in the sample as a whole.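 Negative percent growth values reflect cell death: -40 means 40% of the cells present at the start died, and -100 means all died.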 A number with no mark means an inactive call. The source made the active and inactive calls. The calls were made as follows: active = growth percent below 10; inactive = the rest.
# Columns and labels:
# Assay in all cases: NCI-60 one-dose screen, 48 h (100 = growth as untreated, 0 = no growth, -100 = all killed)
# Conditions in all cases: 10 µM unless noted
# SK-MEL-2 melanoma = system: SK-MEL-2 melanoma
# EKVX NSCLC = system: EKVX NSCLC
# SN12C renal = system: SN12C renal
# UO-31 renal = system: UO-31 renal
# TK-10 renal = system: TK-10 renal
# ACHN renal = system: ACHN renal
# CAKI-1 renal = system: CAKI-1 renal
# A498 renal = system: A498 renal
# CCRF-CEM leukemia = system: CCRF-CEM leukemia
# MOLT-4 leukemia = system: MOLT-4 leukemia
Compound,growth (SK-MEL-2 melanoma),growth (EKVX NSCLC),growth (SN12C renal),growth (UO-31 renal),growth (TK-10 renal),growth (ACHN renal),growth (CAKI-1 renal),growth (A498 renal),growth (CCRF-CEM leukemia),growth (MOLT-4 leukemia)
CCOc1ccc(Nc2nc3c(s2)C(=O)c2ccccc2C3=O)cc1,101%,96.4%,51.3%,72.9%,127%,75.1%,74.2%,76.7%,51.4%,48.5%
C/C=C/c1cc2c(c(=O)o1)C(=O)[C@@H](O)[C@H](C)O2,72.9%,95%,97.6%,0.0978% (active),5.77% (active),26.3%,43.3%,125%,-17.5% (active),43.6%
c1ccc(C2NCCNC2c2ccccc2)cc1 (stereo not given),98.7%,103%,102%,80.9%,110%,108%,97.6%,80.6%,104%,99.7%
CCOC(=O)C1=NN(c2ccccc2)C(=O)/C1=C\N1C(=O)/C(=C/c2cccc(O)c2)SC1=S,99.6%,107%,82.3%,76%,117%,99.5%,100%,94.5%,93%,95.7%
COc1ccc(C(OCC2OC(n3ccc(NC(=O)c4ccccc4)nc3=O)C(O)C2O)(c2ccccc2)c2ccccc2)cc1 (stereo not given),90.1%,38.4%,-38.2% (active),22.7%,81.5%,47.3%,55%,52.8%,47.1%,3.18% (active)
COC1=CC(=O)c2c(O)c3c(c(O)c2C1=O)CC(C)(O)OC3 (stereo not given),-6.4% (active),23.2%,34.7%,33.8%,66.1%,27.6%,34.4%,68.3%,19.5%,14.5%
